# Reference: paper PMC4336329 (PLoS ONE, 2015)
# Out of some 310,000 compounds screened, about 2,200 (0.71%) showed an effect of 50% or more. The effect is printed as a negative number. This is one part of a sample in which strong results are shown more often than they occur.
# Molecular target: human ether-à-go-go-related gene (hERG) potassium channel (human, UniProt Q12809)
# Test: primary screen, population patch clamp on CHO cells stably expressing hERG; higher = less effect of the substance
# human ether-à-go-go-related gene (hERG) potassium channel, sequence (Q12809 whole entry, looked up): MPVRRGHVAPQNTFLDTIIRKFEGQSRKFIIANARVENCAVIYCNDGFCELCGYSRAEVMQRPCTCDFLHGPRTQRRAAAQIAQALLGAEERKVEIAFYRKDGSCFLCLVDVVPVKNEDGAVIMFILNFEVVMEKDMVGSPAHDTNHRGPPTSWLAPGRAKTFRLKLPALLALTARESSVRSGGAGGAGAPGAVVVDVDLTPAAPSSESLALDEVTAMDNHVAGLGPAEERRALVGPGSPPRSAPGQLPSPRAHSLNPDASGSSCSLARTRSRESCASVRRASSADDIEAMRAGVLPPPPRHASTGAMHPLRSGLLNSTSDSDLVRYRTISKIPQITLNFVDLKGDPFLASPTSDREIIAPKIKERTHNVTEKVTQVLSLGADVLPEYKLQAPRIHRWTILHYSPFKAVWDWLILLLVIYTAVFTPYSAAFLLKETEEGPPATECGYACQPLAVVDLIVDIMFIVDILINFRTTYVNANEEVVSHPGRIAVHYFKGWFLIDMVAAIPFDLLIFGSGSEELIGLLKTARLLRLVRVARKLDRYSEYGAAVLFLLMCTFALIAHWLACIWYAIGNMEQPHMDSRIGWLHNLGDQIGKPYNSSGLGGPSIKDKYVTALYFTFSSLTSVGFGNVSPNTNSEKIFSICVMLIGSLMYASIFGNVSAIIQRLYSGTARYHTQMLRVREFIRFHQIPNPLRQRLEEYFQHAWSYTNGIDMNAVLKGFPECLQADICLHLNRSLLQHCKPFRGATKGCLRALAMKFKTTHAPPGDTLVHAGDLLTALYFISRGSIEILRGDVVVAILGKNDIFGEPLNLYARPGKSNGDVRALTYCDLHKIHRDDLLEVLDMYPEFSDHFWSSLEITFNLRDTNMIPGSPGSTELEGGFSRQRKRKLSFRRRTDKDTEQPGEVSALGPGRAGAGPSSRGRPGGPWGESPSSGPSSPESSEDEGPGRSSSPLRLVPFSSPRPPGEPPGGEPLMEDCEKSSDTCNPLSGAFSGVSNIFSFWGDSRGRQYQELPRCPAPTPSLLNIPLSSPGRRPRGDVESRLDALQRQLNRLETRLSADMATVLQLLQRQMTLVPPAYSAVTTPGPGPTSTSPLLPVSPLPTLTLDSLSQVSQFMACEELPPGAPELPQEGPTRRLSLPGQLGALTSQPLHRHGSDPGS
row,SMILES,"hERG current change (%, negative = inhibition) at 1uM [%]"
1,Cc1ccccc1CCN1CCCC(CN(C)C(=O)C(=O)c2ccco2)C1 (stereo not shown),-17.7
2,O=C(CCS(=O)(=O)Cc1ccccc1F)NCCc1ccc(Cl)cc1,5.86
3,Cc1ccnc(SCc2cc(=O)c(OC(=O)c3ccccc3)co2)n1,15
4,CCOc1ccc2ncc(C(=O)c3ccc(OC)cc3)c(N3CCN(CC)CC3)c2c1,-66
5,O=C(CNC(=O)/C(=C\c1ccc(F)cc1)NC(=O)c1ccccc1)OCc1ccccc1,-69
6,CCOC(=O)c1cc2c(=O)n3ccccc3nc2n(CCCOC)c1=NC(=O)c1cccnc1,-18.4
7,OCC1(CCc2ccccc2)CCCN(CCCc2ccccc2)C1 (stereo not shown),-57.6
8,CCN(CC)CCn1c(=N)n(CC(O)COc2ccccc2)c2ccccc21.Cl (stereo not shown),-20.5
9,CCOc1ccccc1Nc1nc(N)nc(CSc2nncn2C)n1,9.75
10,Cc1ccc(NC(=O)c2cc(C)on2)cc1,6.42
11,COc1ccc(Nc2nc(N)c(C(=O)c3ccc(OC)cc3)s2)cc1,-5.28
12,COc1ccc(NC(=O)C2CCN(C(=O)c3ccc(OC)cc3)CC2)cc1,-69.6
13,CCN(CC(=O)NCc1ccc(Cl)cc1)C(=O)NCc1ccc(Cl)cc1,-54.1
14,CC(C)CN(C(=O)COC(=O)c1cnc(Cl)c(Cl)c1)c1c(N)n(Cc2ccccc2)c(=O)[nH]c1=O,8.68
15,COc1cccc(NC(=S)N(CCCN2CCCC(C)C2)Cc2cccs2)c1 (stereo not shown),-30.2
16,COc1ccc(OCCCCN2CCC(C)CC2)cc1.O=C(O)C(=O)O,0.418
17,COc1cc(CN2CCN(c3cccc(C)c3C)CC2)cc(Br)c1O,1.25
18,CCOCCCn1c(SCC(=O)NCc2ccco2)nc2c(sc3ccccc32)c1=O,3.64
19,O=C(O)CCn1nnc(-c2ccccc2)n1,10.7
20,CC[C@]12CCCN3CCc4c(n(c5ccccc45)C(=O)C1)[C@@H]32,-70.5
21,Cc1ccc(CNS(=O)(=O)c2ccc3c(c2)N(C)CCO3)cc1,17.8
22,CCCC(=NCCc1c(C)[nH]c2ccccc12)C1=C(O)CC(c2ccccc2)CC1=O (stereo not shown),-11.1

row,SMILES,"hERG current change (%, negative = inhibition) at 1uM [%]"
1,CCOc1ccccc1OCC(=O)O,12.1
2,CCCC(=O)Nc1cc(C(=O)O)ccc1Sc1ccc(C)cc1,10.9
3,CCC(=O)N1c2ccc(S(=O)(=O)N3CCN(C)CC3)cc2CC1C (stereo not shown),4.4
4,O=C(Nc1ccc2oc(-c3ccc4ccccc4c3)nc2c1)c1ccc2c(c1)OCCO2,16.3
5,O=C(/C=C/c1cccc(F)c1)NC1CCN(Cc2ccccc2)CC1,-51.4
6,C=CCNC(=O)C1CCN(c2cc(C)nc(-c3ccccc3)n2)CC1,-12.2
7,COc1ccc(CN2CCN(Cc3ccon3)CC2CCO)c(C)c1C (stereo not shown),2.93
8,CCOc1ccc(S(=O)(=O)NCCCN2CCOCC2)cc1,9.88
9,O=C1NC(=Nc2cccc([N+](=O)[O-])c2)SC1(CO)CO,2.12
10,CN(C(=O)CCN1C(=O)c2ccccc2C1=O)c1ccccc1,15.8
11,O=C(CN1CCCc2ccccc21)NCc1ccc2c(c1)OCO2,9.15
12,COc1ccc(CN2CCC(Oc3cc(C(=O)NC4CC4)ccc3OC)CC2)c(O)c1,-87.5
13,CCN(CC)CCCN(C(C)=O)c1nc(-c2cc(OC)ccc2OC)cs1.Cl,-51
14,Cc1c(CC(=O)N[C@@H](C)C(=O)O)c(=O)oc2cc3occ(-c4ccccc4)c3cc12,18.2
15,COc1cc(CN2CCC(n3nccc3NC(=O)CCCc3ccccc3)CC2)ccc1O,-5.54
16,CC(=O)N1CCC(C(=O)NC2CC(C)(C)Cc3c2cnn3-c2ccc(F)cc2)CC1 (stereo not shown),-11.3
17,CC(C)(C)c1ccc(OC(=O)c2ccc(-n3cncn3)nc2)cc1,10.9
18,CCN1CCN(C(c2ccc(OC)cc2)C(O)C(=O)c2c[nH]c3ccccc23)CC1 (stereo not shown),-64.4
19,CCOc1ccccc1N1CCN(c2nc3ccccc3nc2C(C#N)C(=O)OC(C)C)CC1 (stereo not shown),12.5
20,CCn1ccnc1CN1CCC(CO)(CCOc2ccccc2)CC1,13.1
21,OC1(c2cccc(C(F)(F)F)c2)CCN(CCN2CCCCC2)CC1,16.2
